Measured values: PubChem BioAssay (NCATS)
Results filed as inconclusive are left out. Active and inactive are the calls of the source. Unless noted, the call rests on the fitted dose curve; in most records, active means well fitted curve in the direction sought with a large enough effect; inconclusive means small, poorly fitted or top-dose-only effect, or another doubt; inactive means no such curve, though single readings can be large; an effect the other way counts as inactive or inconclusive.

Experiments:
[1] = Cell Viability - Mesenchymal (AID 546);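 further: cells exposed to compound for 40 hours before reading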
Method in brief: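 Human kidney mesenchymal cells from normal renal glomeruli, 1000 cells/well, rested 5 hr at 37 °C, then treated 40 hr at 37 °C in complete medium. Cellular ATP read by CellTiter-Glo luminescence; AC50 from Hill-equation fits.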

[2] = target: 3',5'-cyclic-AMP phosphodiesterase 4B (Homo sapiens) (UniProt Q07343); assay: qHTS Assay for Inhibitors of PDE-IV (AID 607; active means well fitted activation curve with a large enough effect in the main read-out, with a control signal flat, not every such curve was filed as active)
Method in brief: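 Live HEK293 cells with a modified cyclic nucleotide-gated (CNG) channel report intracellular cAMP via membrane-potential dye fluorescence (ex 535/em 590 nm). Endogenous PDE-IV was targeted. Compounds were tested at up to 22.9 uM final; RO 20-1724 100 uM served as control.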

[3] = Cellular Toxicity (caspase-3) HepG2 (AID 654);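 further: cells exposed to compound for 16 hours before reading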
Method in brief: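 Cells plated 5 hr at 37 °C, compound added, incubated 16 hr at 37 °C. Caspase-Glo 3/7 reagent followed, 20 min at room temperature, then luminescence read. Activation scored as signal increase; AC50 from Hill fit.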

[4] = Cellular Toxicity (caspase-3) Jurkat (AID 655);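 further: cells exposed to compound for 16 h at 37 °C before reading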
Method in brief: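 Luminescent caspase-3/7 readout (aminoluciferin substrate cleavage) in human T-cell leukemia Jurkat cells after 16 hr compound exposure. Concentration-response normalized to DMSO and 100 uM tamoxifen; AC50 by standard Hill equation.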

[5] = Cellular Toxicity (caspase-3) HUV-EC-C (AID 656)
Method in brief: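 Luminescent caspase-3/7 activation (aminoluciferin substrate cleavage) in HUV-EC-C cells after 16 hr compound exposure, 37°C. Signal normalized to DMSO basal and 100 uM tamoxifen as 100%; AC50 from concentration-response fitted with the Hill equation.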

[6] = Cellular Toxicity (caspase-3) SHSY5Y (AID 657)
Method in brief: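 Luminescent caspase-3/7 readout (aminoluciferin release) in SH-SY5Y cells after 16 h compound exposure in complete medium. Activity scaled between DMSO basal and 10 uM staurosporine as 100%; concentration-response fitted to Hill equation for AC50.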

[7] = Cellular Toxicity (caspase-3) BJ (AID 658)
Method in brief: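 BJ human foreskin fibroblasts, 1000 cells/well, treated 16 hours at 37 °C in complete medium; caspase 3/7 activity by Caspase-Glo luminescence after 1 hr at room temperature. Normalized to DMSO and 10 uM staurosporine; AC50 from Hill fits.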

[8] = Cellular Toxicity (caspase-3) MRC-5 (AID 659)
Method in brief: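 MRC-5 human normal lung fibroblasts, 1500 cells/well, treated 16 h at 37 °C in complete medium. Caspase 3/7 measured by Caspase-Glo luminescence after 1 h at room temperature. Normalized to DMSO and 10 uM staurosporine; AC50 from Hill fit.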

[9] = Cellular Toxicity (caspase-3) Mesangial (AID 660);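 further: combined caspase 3 and 7 activity read by Caspase-Glo luminescence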
Method in brief: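 Mesangial cells, 1000/well, 5 h settle at 37 °C; compound 16 h, 37 °C; Caspase-Glo 3/7 reagent 20 min RT; luminescence. Norm.: DMSO = 0%, tamoxifen 100 uM = 100%. AC50, Hill fit.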

[10] = Cellular Toxicity (caspase-3) SK-N-SH (AID 661)
Method in brief: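 Human neuroblastoma SK-N-SH, 1500 cells/well, 5 hr pre-incubation, then compound 16 hr, 37 °C. Caspase-Glo 3/7 reagent, 1 hr RT, luminescence. Norm. to DMSO/10 uM staurosporine; Hill-fit AC50.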

[11] = Cellular Toxicity (caspase-3) H-4-II-E (AID 663);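 further: cells exposed to compound for 16 hr before readout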
Method in brief: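 Rat hepatoma H-4-II-E cells (1500/well) plated 5 hr, then exposed to compound titrations for 16 hr at 37 °C. Caspase-Glo 3/7 luminescence read after 20 min at RT; data normalized to DMSO and 100 uM tamoxifen, AC50 from Hill fits.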

[12] = Cellular Toxicity (caspase-3) Hek293 (AID 664);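 further: cells exposed to compound for 16 h at 37 °C before readout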
Method in brief: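 Cells plated, 5 hr at 37 °C; compounds added; 16 hr at 37 °C; Caspase-Glo 3/7 reagent, 20 min RT; luminescence read. Activation expressed relative to DMSO and 100 uM tamoxifen, AC50 by Hill model.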

[13] = Cellular Toxicity (caspase-3) N2a (AID 665);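 further: compound exposure lasted 16 h at 37 °C before readout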
Method in brief: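 N2a cells, 1500/well, 5 h settle at 37 °C; cpd 16 h, 37 °C; Caspase-Glo 3/7, 1 h RT; luminescence. Norm: DMSO = 0, 10 uM staurosporine = 100%. AC50, Hill fit.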

[14] = Cellular Toxicity (caspase-3) NIH 3T3 (AID 666)
Method in brief: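 Luminescence from aminoluciferin released by caspase-3/7 cleavage of a peptide substrate served as read-out. Mouse fibroblast NIH 3T3 cells were exposed to compounds over a concentration range for 16 hours, and AC50 values came from standard Hill modelling.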

[15] = Cellular Toxicity (caspase-3) Renal Proximal Tubule (AID 667);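 further: cells exposed to compound for 16 hours at 37 °C before detection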
Method in brief: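 Luminescent caspase 3/7 signal from peptide-aminoluciferin cleavage measures apoptosis in freshly isolated rat kidney proximal tubule cells after 16 h compound exposure. Concentration-response data are normalized to DMSO and 10 uM staurosporine, and AC50 values come from Hill equation fits.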

[16] = target: Cytochrome P450 3A4 (Homo sapiens) (UniProt P08684); assay: qHTS Assay for Inhibitors and Substrates of Cytochrome P450 3A4 (AID 884); further: series mostly up to about 57 µM; nearly all actives have a fitted effect of over 50% in size
Method in brief: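 20 nM human CYP3A4 with 25 uM Luciferin-PPXE (at KM) in 200 mM KPO4, preincubated 10 min with compound; NADPH regeneration started a 60 min RT reaction. Luciferin detected by luminescence, normalized to 57 uM ketoconazole as full inhibition.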

[17] = target: Cytochrome P450 3A4 (Homo sapiens) (UniProt P08684); assay: qHTS Assay for Activators of Cytochrome P450 3A4 (AID 885); further: nearly all actives have a fitted effect of over 65% in size
Method in brief: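 Quantitative HTS format: compounds preincubated with 20nM human CYP3A4 and Luciferin-PPXE substrate at KM, reaction started by NADPH regeneration, stopped after 60 min, luciferase luminescence read 20 min later.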

Measured: outcome

Cytochrome P450 3A4 (Homo sapiens), sequence (P08684 whole entry, looked up): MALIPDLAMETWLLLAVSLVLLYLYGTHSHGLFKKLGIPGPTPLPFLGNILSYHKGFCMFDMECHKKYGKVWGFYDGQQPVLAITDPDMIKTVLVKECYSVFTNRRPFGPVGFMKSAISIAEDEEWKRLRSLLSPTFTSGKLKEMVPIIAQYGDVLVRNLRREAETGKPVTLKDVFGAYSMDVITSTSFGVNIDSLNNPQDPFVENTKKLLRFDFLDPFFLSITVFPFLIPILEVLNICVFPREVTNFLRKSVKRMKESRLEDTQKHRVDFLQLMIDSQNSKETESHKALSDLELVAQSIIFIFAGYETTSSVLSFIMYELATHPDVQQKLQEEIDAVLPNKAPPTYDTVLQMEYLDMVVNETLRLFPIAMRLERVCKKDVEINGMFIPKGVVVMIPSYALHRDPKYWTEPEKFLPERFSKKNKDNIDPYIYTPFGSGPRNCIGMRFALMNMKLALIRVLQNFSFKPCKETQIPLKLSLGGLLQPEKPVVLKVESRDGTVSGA
3',5'-cyclic-AMP phosphodiesterase 4B (Homo sapiens), sequence (Q07343 whole entry, looked up): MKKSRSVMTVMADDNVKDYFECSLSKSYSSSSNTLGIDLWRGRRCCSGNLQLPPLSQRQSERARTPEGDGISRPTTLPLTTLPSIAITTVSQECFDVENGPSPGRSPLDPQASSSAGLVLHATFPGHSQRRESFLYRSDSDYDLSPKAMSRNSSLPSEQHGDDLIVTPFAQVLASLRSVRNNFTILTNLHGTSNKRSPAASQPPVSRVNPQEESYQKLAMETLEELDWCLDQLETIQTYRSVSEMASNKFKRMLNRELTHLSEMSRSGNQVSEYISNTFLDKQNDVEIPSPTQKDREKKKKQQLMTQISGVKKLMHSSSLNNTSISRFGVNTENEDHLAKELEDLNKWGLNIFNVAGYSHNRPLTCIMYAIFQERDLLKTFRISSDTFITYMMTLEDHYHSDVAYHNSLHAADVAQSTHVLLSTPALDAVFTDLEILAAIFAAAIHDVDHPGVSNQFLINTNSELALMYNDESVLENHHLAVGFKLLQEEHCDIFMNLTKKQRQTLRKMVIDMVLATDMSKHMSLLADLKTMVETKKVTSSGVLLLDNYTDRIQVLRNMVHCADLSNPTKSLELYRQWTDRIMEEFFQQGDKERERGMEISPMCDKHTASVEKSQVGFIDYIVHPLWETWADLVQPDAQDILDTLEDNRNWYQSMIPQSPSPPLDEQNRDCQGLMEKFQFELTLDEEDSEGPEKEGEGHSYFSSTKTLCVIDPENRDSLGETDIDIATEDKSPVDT

Cc1c(N(C)C)c(=O)n(-c2ccccc2)n1C
not listed: [17]
inactive: all other assays above

O=C1c2cccc(O)c2C(=O)c2c(O)cccc21
not listed: [2] | [17]
inactive: all other assays above

CC1CC(OC(=O)c2ccccc2O)CC(C)(C)C1 (centres undefined)
not listed: [2] | [16] | [17]
inactive: all other assays above

Cc1cc(C)nc(NS(=O)(=O)c2ccc(N)cc2)n1
not listed: [16]
inactive: all other assays above

C[N+](C)(C)CC[N+]1(C)Cc2c(Cl)c(Cl)c(Cl)c(Cl)c2C1
inactive: [2]

Cc1cc(=O)[nH]c(=S)[nH]1
not listed: [2] | [17]
inactive: all other assays above

O=C1C(c2[nH]c3ccccc3c2O)=Nc2ccccc21
not listed: [2] | [17]
inactive: all other assays above

CC(=O)Nc1ccc(C(=O)O)cc1
not listed: [2] | [17]
inactive: all other assays above

CC(C)=CCC/C(C)=C/CO
inactive: [2]

CCN(CC)CCc1nc(-c2ccccc2)no1
inactive: [2]

Nc1ccc(S(=O)(=O)c2ccc(N)cc2)cc1
not listed: [16] | [17]
inactive: all other assays above

CCCCCCCC(=O)OCC(COC(=O)CCCCCCC)OC(=O)CCCCCCC
not listed: [2] | [17]
inactive: all other assays above

C=CCNC(N)=S
not listed: [2] | [17]
inactive: all other assays above

O=C(O)CCCCC1CCSS1 (centres undefined)
not listed: [2] | [17]
inactive: all other assays above
